The source made the active and inactive calls. Unless noted, the rule behind the calls is not given here.

Drawing on PubChem BioAssay, this text covers inhibition for 40 molecules.

Tested on in one test: not listed separately
Briefly: HepG2 cytotoxicity, primary screen, cytotoxicity control for P. falciparum antimalarial project, cell-based, ATP luminescence (AID 2303;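 active = inhibition above 50%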;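 note: 0% = DMSO wells and 100% = digitonin-killed cells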). As to conditions: HepG2 viability, 24-48 h, at 10 µM, active compounds read high.
For the molecule `Cc1cccc(C(=O)Nc2ccnc(N3CCC(N(C)Cc4cccc(O)c4)CC3)c2)c1`, the inhibition was 7% (inactive).

Consider `CN1CCC(C(=O)Nc2cccc(-c3cccc(-c4nc5ccc(F)cc5[nH]4)c3)c2)CC1`, for which the inhibition was 32% (inactive).

Take `Cc1cnc(Nc2ccccc2)nc1N[C@@H](CCCN)C(=O)Nc1ccccc1`: the inhibition is -2% (inactive).

The target in a further test is L-lactate dehydrogenase (Plasmodium falciparum (isolate CDC / Honduras)) (UniProt Q27743). Briefly: PfLDH activity inhibition – cell lysate, 3D7 strain, counter-screen for P. falciparum growth inhibition project (AID 2304).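 Note: 0% = vehicle and 100% = reference inhibitor.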 The note with it: P. falciparum 3D7 crude extract, LDH APAD/NBT absorbance; at 2 µM; active compounds read high. (In general: Counterscreens check selectivity or assay interference.)
Sequence of L-lactate dehydrogenase (Plasmodium falciparum (isolate CDC / Honduras)) (Q27743 whole entry, looked up): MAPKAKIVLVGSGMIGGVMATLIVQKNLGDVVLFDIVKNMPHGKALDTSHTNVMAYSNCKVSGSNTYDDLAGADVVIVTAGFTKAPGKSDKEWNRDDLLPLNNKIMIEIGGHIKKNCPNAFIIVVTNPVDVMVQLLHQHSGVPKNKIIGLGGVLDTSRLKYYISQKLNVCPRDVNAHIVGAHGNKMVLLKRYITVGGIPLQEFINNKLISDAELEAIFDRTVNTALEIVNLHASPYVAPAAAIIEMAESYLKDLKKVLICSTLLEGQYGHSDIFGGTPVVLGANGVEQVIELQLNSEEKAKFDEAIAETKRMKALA
Consider `O=C(NCCCCCN1CCC(c2c[nH]c3ccccc23)CC1)c1ccc(Cl)c(Cl)c1`, for which the inhibition is -2% (inactive).

With `COc1cc(Cc2cnc(N)nc2N)cc(OCCCCCC(N)=O)c1OC`, the inhibition is 0% (inactive).

`O=C(/C=C/c1ccc(C(F)(F)F)cc1)NCCCCCN1CCN(C(=O)Nc2ccc(F)c(Cl)c2)CC1`: the inhibition was -2% (inactive).

As for `O=C(NC1CC1)c1ccc(N2CCC(COc3cccc(F)c3)CC2)nc1`, the inhibition is 4% (inactive).

With `O=C(Nc1cccc(CN2CCCN(Cc3ncc[nH]3)CC2)c1)c1cc2ccccc2s1`, the inhibition is -2% (inactive).

Turning to `O=c1cc(NCCCNCc2cc3c(Cl)cc(Cl)cc3[nH]2)[nH]c2ccccc12`, the inhibition was -3% (inactive).

`COc1ccc(CNCc2ccc(-c3cccc(-c4nc5c(C)cccc5[nH]4)c3)cc2)cc1`: the inhibition was -7% (inactive).

With `CN(C)Cc1cccc(CNC(=O)c2sccc2OCc2ccc(Cl)cc2)c1`, the inhibition was -6% (inactive).

`COc1cc2nc(SCC(C)C)n(CCCn3ccnc3)c(=N)c2cc1OC`: the inhibition was -2% (inactive).

In the case of `CCOc1ccc2nc(C)cc(NN=Cc3cccc(F)c3)c2c1`, the inhibition was 0% (inactive).

With `O=C(NC1CC1)c1ccc(N2CCC(Cc3ccccc3)CC2)c([N+](=O)[O-])c1`, the inhibition is -1% (inactive).

Regarding `O=S(=O)(ON=C1CCc2ccccc21)c1ccc(Cl)cc1`, the inhibition was 3% (inactive).

As to `CCc1cn2c3c(cc(C(=O)N[C@@H](Cc4cccc(F)c4)[C@H](O)CNC4CCOCC4)cc13)N(C)S(=O)(=O)CC2`, the inhibition was -2% (inactive).

Consider `COc1ccc(Cl)cc1NC(=O)C(C)Nc1ccc(-c2ccccc2)cc1` (stereo not drawn), for which the inhibition is -1% (inactive).

For `CC(Cc1ccc(OCCCCOc2ccccc2)cc1)NCCc1ccc(Oc2ccccc2)cc1` (stereo not drawn), the inhibition was 5% (inactive).

As for `OCCN1CCN(Cc2ccc(-c3cccc(-c4nc5ccc(C(F)(F)F)cc5[nH]4)c3)cc2)CC1`, the inhibition is 0% (inactive).

With `CCN(CC)CCN(Cc1ccc(-c2ccc(C(F)(F)F)cc2)cc1)C(=O)Cn1cc(CCCCc2cccc(F)c2F)c(=O)c2ccccc21`, the inhibition is -5% (inactive).

On to `O=c1c(NCCCN(Cc2ccc(F)cc2)c2ccccn2)c(NCc2cccnc2)c1=O`, for which the inhibition is -2% (inactive).

As to `COc1ccc(-c2ccc(NC(=O)c3ccc(F)cc3)cc2)cc1CN1CCCN(C)CC1`, the inhibition is -2% (inactive).

In the case of `O=C(Nc1cncc(NC(=O)c2ccc(Cl)c(Cl)c2)c1)c1ccc(Cl)c(Cl)c1`, the inhibition was 0% (inactive).

For the molecule `CCn1cnc2c(Nc3cccc([N+](=O)[O-])c3)nc(N3CCC(N4CCCCC4)CC3)nc21`, the inhibition was 3% (inactive).

Take `NC1CCN(c2nc(NCCCc3ccc(O)cc3)nc(NCc3ccccc3-c3ccc(C(F)(F)F)cc3)n2)CC1`: the inhibition was 1% (inactive).

Consider `CC(C)CNC(=O)c1cncc(-c2cccc(CNC3Cc4ccccc4C3)c2)c1`, for which the inhibition is 1% (inactive).

Take `CC(C)COc1ccc(Cl)cc1Cc1nc(-c2nc3nc(N4CCN(C)CC4)ccc3[nH]2)cs1`: the inhibition is -6% (inactive).

Turning to `COc1cc(OC)cc(C(=O)Nc2nc(-c3ccccn3)cs2)c1`, the inhibition was 1% (inactive).

Take `O=C(Nc1ccccc1)Nc1ccc(-c2cccc(-c3nc4ccc(C(F)(F)F)cc4[nH]3)c2)cc1`: the inhibition is 4% (inactive).

Take `CN(CCCCCN1CCC(NC(=O)Nc2ccc(Oc3ccccc3)cc2)C1)C(=O)/C=C/c1ccc(Cl)c(Cl)c1` (stereo not drawn): the inhibition is -2% (inactive).

For `CCCCNCc1ccc(-c2nc(CN(C(=O)Nc3cc([N+](=O)[O-])ccc3F)C3Cc4ccccc4C3)cs2)cc1`, the inhibition was -2% (inactive).

As for `Cc1cc(NC(=O)Nc2ccc3nccc(N4CCN(C)CC4)c3c2)ccc1Br`, the inhibition was -2% (inactive).

With `CS(=O)(=O)c1cccc(-c2cnc(N)c3cc(-c4cccc(F)c4)ccc23)c1`, the inhibition is 2% (inactive).

Turning to `CC(C)Cn1c(Sc2ccc(C#N)c([N+](=O)[O-])c2)nnc1-c1ccccc1Cl`, the inhibition is 2% (inactive).

Take `Cc1cc(C(=O)Nc2nc(-c3ccccn3)nc3ccsc23)no1`: the inhibition is 0% (inactive).

Consider `Cc1cc(N(CCO)CCCN2CCCCC2)nc(Nc2ccc(Cl)cc2)n1`, for which the inhibition was -9% (inactive).

As to `Cc1cccc(Cl)c1Nc1nnc(-c2cccc(C(=O)NC[C@@H]3CC[C@H]4C[C@@H]3C4(C)C)c2)o1`, the inhibition is -3% (inactive).

For `C=CCOC(=O)N1CCC(CNCc2cccc(-c3cccc(-c4nc5c(C)cccc5[nH]4)c3)c2)C1` (stereo not drawn), the inhibition was -2% (inactive).

As to `CCC1CCCCN1S(=O)(=O)c1ccc(NC(=O)c2cc(C)on2)cc1` (stereo not drawn), the inhibition is 0% (inactive).

Take `COc1ccc(-c2ccc(S(=O)(=O)Nc3cc4c(cc3OC(C)C)CCNCC4)cc2)cc1`: the inhibition is 3% (inactive).

Regarding `Cc1cccc(C(=O)Nc2ccnc(N3CCC(N(C)Cc4cccc(O)c4)CC3)c2)c1`, the inhibition was -1% (inactive).

Consider `CN1CCC(C(=O)Nc2cccc(-c3cccc(-c4nc5ccc(F)cc5[nH]4)c3)c2)CC1`, for which the inhibition is 0% (inactive).

Regarding `Cc1cnc(Nc2ccccc2)nc1N[C@@H](CCCN)C(=O)Nc1ccccc1`, the inhibition was -1% (inactive).

What is called inhibition is the drop in the measured response relative to a control, in per cent.
